Sfp inh – inhibitors of Bacillus subtilis Sfp phosphopantetheinyl transferase | Potency, µM, for inactives: largest response in the series, negative = inhibition, most hits filed as inhibitors | Biochemical Sfp PPTase activity, qHTS | hit rate 3.5% among 310,000 | Q9F4F7;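 also: the enzyme is Sfp with the accession as filed and its product quenches rhodamine fluorescence; 0% = enzyme reaction without inhibitor and -100% = no enzyme wells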
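Sfp 15 nM + cpd, 15 min RT; start w/ rhodamine-CoA 5 uM, BHQ-2-YbbR 12.5 uM (final); 50 mM Hepes pH 7.6, 10 mM MgCl2, 0.01% NP-40, 0.01% BSA; read 525/598 nm at 0 and 30 min.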
L3MBTL1 block – blocks human L3MBTL1; AID 485360; Q9Y468; AlphaScreen L3MBTL1–H3K9me1 peptide binding; Potency, µM (highest dose often 57.1 µM), without a hit: at the highest dose activity, negative = inhibition, hits mostly inhibitors; hit rate 0.66% among 230,000; also: % is scaled to controls: 0 for no effect and ±100 for the full control effect; nearly all actives have a fitted effect of over 60% in size
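L3MBTL1 (50 nM) pre-complexed 30 min with biotinylated H3(1-15)K9me1 peptide (75 nM), then compounds added for 30 min at room temperature; AlphaScreen streptavidin donor/nickel chelate acceptor beads (10 ug/mL final) read after 30 min dark incubation.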
JMJD2A Tudor – inhibitors of human JMJD2A Tudor domain | Potency, µM (titrated, usually from 114 µM), without a hit: at the highest dose activity change, negative = inhibition, most hits filed as inhibitors | AlphaScreen JMJD2A-Tudor / H3K4me3 peptide binding | hit rate 4.4% among 390,000 | O75164; also: % is scaled to controls: 0 for no effect and ±100 for the full control effect; nearly all actives have a fitted effect of over 50% in size
G9a inh – inhibitors of human histone lysine methyltransferase G9a; Potency, µM (highest dose often 102 µM), without a hit: at the top dose activity, negative = inhibition, most hits filed as inhibitors; G9a H3K9 monomethylation, AlphaScreen, 2 h; Q96KQ7; hit rate 8.8% among 350,000; AID 504332; also: % is scaled to controls: 0 for no effect and ±100 for the full control effect; nearly all actives have a fitted effect of over 75% in size
Target sequence (Q96KQ7 913-1193 limits assumed): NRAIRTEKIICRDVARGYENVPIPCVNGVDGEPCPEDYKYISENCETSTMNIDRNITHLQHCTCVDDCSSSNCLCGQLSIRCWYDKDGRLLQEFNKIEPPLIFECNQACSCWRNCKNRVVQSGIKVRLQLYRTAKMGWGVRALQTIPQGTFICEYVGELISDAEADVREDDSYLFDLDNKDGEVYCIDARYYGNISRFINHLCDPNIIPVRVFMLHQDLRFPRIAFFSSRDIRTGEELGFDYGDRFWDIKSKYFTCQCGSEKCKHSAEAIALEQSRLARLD
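AlphaScreen read-out: biotin-H3K9 peptide (500 nM) methylation by 20 nM enzyme with 20 uM SAM, 2 h at room temperature after 15 min compound preincubation; anti-monomethyl H3K9 antibody plus donor/acceptor beads, 10 min dark.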
HP1b binding inh – HP1-beta chromodomain-methylated histone interaction inhibition | Potency, µM (doses to about 114 µM), inactives show at the top dose activity change, negative = inhibition, hits mostly inhibitors | hit rate 0.56% among 390,000 | AlphaScreen HP1-beta / biotin-H3K9me3 peptide binding | P83916 | AID 540317; also: nearly all actives have a fitted effect of over 70% in size
Target sequence (P83916 whole entry, looked up): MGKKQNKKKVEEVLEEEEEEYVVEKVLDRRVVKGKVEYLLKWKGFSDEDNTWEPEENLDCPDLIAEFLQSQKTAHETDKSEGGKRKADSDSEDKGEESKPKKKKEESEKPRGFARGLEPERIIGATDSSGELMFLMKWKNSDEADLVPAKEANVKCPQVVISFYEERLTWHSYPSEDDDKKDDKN
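AlphaScreen: HP1-beta (50 nM) preformed 30 min with biotin-H3(1-18)K9me3 peptide (50 nM) in PBS pH 7.4, 0.01% Tween-20. Compound added for 30 min at RT, then streptavidin donor/nickel chelate acceptor beads (10 ug/mL) for 30 min.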
BAZ2B block – BAZ2B (human) inhibition | hit rate 4.4% among 360,000 | Potency, µM (series often up to 114 µM), without a hit: at the top dose activity change, negative = inhibition, most hits filed as inhibitors | AlphaScreen BAZ2B-H3K14Ac peptide displacement; also: % is scaled to controls: 0 for no effect and ±100 for the full control effect; nearly all actives have a fitted effect of over 60% in size
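BAZ2B (50 nM) with biotin-H3(5-23)K14Ac peptide (50 nM) in PBS pH 7.4, 0.01% Tween-20, preformed 30 min, then compound 30 min at room temperature; top concentration 110uM. AlphaScreen streptavidin donor/nickel chelate acceptor beads (10 ug/mL final), 20 min dark, signal read.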
* hit, by the source's call; ? = inconclusive; . = no result given; ! = repeats disagree; [ ] = another dose, or the depositor's remark. Compounds with a hit are over-represented: about 12% of the library has one in this group of screens. Calls follow the shape of the dose curve; as a rule, active = well fitted curve in the direction sought with a large enough effect; inconclusive = small, poorly fitted or top-dose-only effect, or another doubt; inactive = no such curve, though single readings can be large; an effect the other way counts as inactive or inconclusive. Potency is read from the fitted curve at half-maximal effect.

SMILES | Sfp inh | L3MBTL1 block | JMJD2A Tudor | G9a inh | HP1b binding inh | BAZ2B block
O=C(O)C1Oc2cc3ccccc3cc2O1 | 17% | . | ? | 45µM* | ? | -23%
COc1ccc(Cn2ccc3nc(C)c(C(=O)N4CCN(c5ccccc5OC)CC4)cc3c2=O)cc1 | . | . | -33% | -4%[59 µM] | -8% | -12%
C[C@H](NC(=O)c1nc[nH]c1C(=O)N1CCNCC1)C(=O)OC(C)(C)C | . | -3% | 35µM* | ? | 16% | 50µM*
Cc1ccc2c(NC(=O)c3ccc(Br)o3)cccc2n1 | 5% | . | -4% | . | 21% | -6%
O=C1c2ccccc2C(Nc2cccnc2)N1Cc1ccccc1Cl (stereo not drawn) | 7% | 0% | -11% | ? | 43% | 4%
Cc1cc(N2CCN(c3cccc(C)c3C)CC2)n2nc(C)c(-c3ccc(Cl)cc3)c2n1 | . | . | -7% | -19%[59 µM] | 54% | -5%
CNc1cc(-c2ccccc2CN(C)C)ncn1 | 17% | . | . | -1%[0.501 µM] | . | .
CN1CCN(Cc2nc3c([nH]2)c(=O)[nH]c(=O)n3C)CC1 | -25% | 3% | 10µM* | ? | -2% | -4%
O=C(CSc1nccn1-c1ccc(F)cc1)Nc1ccc(OC(F)(F)F)cc1 | . | . | ? | ? | -13%[57 µM] | ?
COc1ccc(-c2cc(C(=O)N3CCN(c4ccccc4O)CC3)c3ccccc3n2)cc1 | . | 2% | -33% | ? | 14% | -38%
NC(=O)c1ccc(-n2c(CCC(=O)O)ccc2-c2cccs2)cc1 | -15% | . | -26% | 28µM* | ? | -32%
CCCCN(C)C(=O)CN1C(=O)c2cccnc2Oc2ccc(Cl)cc21 | . | . | -19% | -1%[59 µM] | 8% | -3%
CN1CCN(C(=O)c2ccc3c(c2)N(Cc2c(F)cccc2Cl)C(=O)c2ccccc2S3)CC1 | . | . | -26% | ? | 4% | .
O=C(NCCCN1CCc2ccccc2C1)Nc1ccc(Cl)cc1 | 7% | 2% | -28% | 71µM* | 14% | 0%
CCN(CC)CCOC(=O)C(c1ccccc1)c1ccccc1 | 11% | -1% | -6% | 9%[59 µM] | 24% | ?
O=C(CN1C(=O)COc2ccc(S(=O)(=O)N3CCOCC3)cc21)N1CCN(c2ccc(F)cc2)CC1 | . | . | -15% | 8%[59 µM] | 23% | -11%
CC(C)NCC#CCOc1ccc(Cl)cc1 | -25% | -5% | 45µM* | 7.9µM* | 24% | ?
COc1cc(CN(C(=O)c2ccc(Cl)cc2)C2CCS(=O)(=O)C2)cc(OC)c1OC (stereo not drawn) | . | . | -7% | 3%[59 µM] | 44% | 1%
COc1ccc(CNc2oc(/C=C/c3cc(OC)c(OC)c(OC)c3)nc2C#N)cc1 | . | . | 8% | ? | 15% | -23%
O=C(CCN1C(=O)/C(=C\c2ccccc2)SC1=S)N1CCOCC1 | 10% | . | -12% | -3% | 27% | -1%
O=C1SC(SCc2ccccc2)=N/C1=C\c1ccco1 | -21% | . | 56µM* | 13µM* | ? | 13µM*
O=C(c1ccco1)N1CCN(C(=O)c2ccc(-c3ccc([N+](=O)[O-])cc3)o2)CC1 | . | ? | 40µM* | . | -33% | .
CC(=O)NC(c1ccco1)c1ccc2cccnc2c1O (stereo not drawn) | 10% | ? | 56µM* | -8% | 24% | 20µM*
CCn1c(C(=O)NCc2ccc(F)cc2)cc2oc3ccccc3c21 | . | . | -33% | 1%[59 µM] | 21% | 1%
O=C(O)c1cc(=O)c2ccccc2[nH]1 | -24% | -9% | ? | 10µM*! | 13% | ?
SMILES | Sfp inh | L3MBTL1 block | JMJD2A Tudor | G9a inh | HP1b binding inh | BAZ2B block
CCN(CC)CC(O)Cn1c(C)c(-c2ccccc2)c2cc([N+](=O)[O-])ccc21 (stereo not drawn) | -15% | . | ? | 45µM* | -12% | ?
COc1cccc(NC(=O)CSc2nc(=O)n(Cc3cccnc3)c3c2CCC3)c1 | . | . | -13% | 6%[59 µM] | -8% | -16%
COc1cccc(Cn2c(Oc3cc(C)cc(C)c3)nc3c2c(=O)n(C)c(=O)n3C)c1 | . | . | -19% | ? | 9% | ?
O=C(/C=C/N1CCOCC1)c1cc2ccccc2o1 | -6% | -1% | -18% | 10µM* | 28% | 2%
COc1cccc(CNS(=O)(=O)c2cc(CN3C(=O)c4cccnc4C3=O)ccc2OC)c1 | 0% | . | -18% | 16% | 25% | -28%
CCOc1ccc(Nc2ccc([N+](=O)[O-])c3nonc23)cc1 | -19% | . | 35µM* | 25µM* | 13µM* | 14µM*
COc1ccc2c(c1)-c1nc(/N=C/c3ccc(O)c(OC)c3)sc1CC2 | ? | -5% | ? | ? | ? | ?
CCC(C)NC(=O)Cn1ncc2c(C)n(Cc3ccc(F)cc3)c(C)c2c1=O (stereo not drawn) | . | . | -16% | 6%[59 µM] | 15% | -7%
O.O.O.O.O.O.O.O=S(=O)([O-])[O-].[Co+2] | 79µM* | . | . | ? | . | .
Nc1ccc2c(c1)C(=O)C(=O)c1ccccc1-2 | 13% | . | ? | 6%[0.501 µM] | 20µM* | ?
CCN(CC)c1cc(C)c2cc(NC(=O)/C=C/c3ccccc3OC(C)C)ccc2n1 | . | . | -9% | -24%[59 µM] | 24% | -1%
O=[N+]([O-])c1cccc(NC(=S)N2CCCC2)c1 | -2% | . | -9% | . | 50% | -13%
COc1ccc(C)cc1-n1c(-c2ccncc2)n[nH]c1=S | -5% | 10% | 20µM* | ? | 41% | 1%
C=CCNC(=S)NNC(=O)CSc1nc2ccccc2s1 | 5% | 1% | -13% | 28µM* | 33% | -32%
COc1cccc(C(=O)NCc2ccc3c(c2)cc(C)n3C)c1 | 9% | -10% | ? | 50µM* | 0% | ?
O=c1c2[nH]c3cc(Br)sc3c2cnn1Cc1ccccc1F | . | . | 40µM* | . | . | .
O=C(Nc1cccc(Br)c1)c1ccn[nH]1 | 13% | 0% | 9% | 7%[59 µM] | 20% | -21%
O=C1C(Cc2ccccc2)C(c2ccccc2)N1c1ccccc1 (stereo not drawn) | 1% | 6% | 49% | 60%[12.7 µM] | 81% | 24%
CC(C)Sc1nnc(CNC(=O)C23CC4CC(CC(C4)C2)C3)n1Cc1ccccc1 | -6% | 1% | -13% | 32µM* | 28% | 1%
CCc1ccc(CNC(=O)c2sc3ncccc3c2-n2c(C)ccc2C)cc1 | . | . | -22% | -1%[59 µM] | 14%[57 µM] | 10%
O=C(NCc1ccccc1)c1ccc(C2SCC(=O)N2Cc2ccccc2)cc1 (stereo not drawn) | -5% | ? | 5% | -14%[59 µM] | 30% | -2%
CCCCc1nc2c(c3c1C[C@H](C)OC3)CN(S(=O)(=O)c1ccc(C#N)cc1)CC2 | -4% | . | . | . | . | .
CCN(CC)S(=O)(=O)c1ccc(NC2c3ccccc3C(=O)N2c2ccc(C)cn2)cc1 (stereo not drawn) | 8% | 3% | -13% | 40µM* | 28% | 5%
